Compound activity as filed in PubChem.
Sampled rows, rich in hits. Any-hit rate of the full collection: about 12%.
SARS PLpro yeast = blocks SARS-CoV papain-like protease in a yeast assay; S. cerevisiae expressing SARS-CoV PLpro, growth rescue; Potency, µM (doses to about 32.9 µM), without a hit: at the top dose activity, positive = growth rescue, usual class: activators; 330,000 tested, 0.19% active; also: potency is read from the fitted curve at half-maximal effect; 0% is about no effect; nearly all actives have a fitted effect of over 55% in size
NS1 function inh = blocks influenza NS1 protein function; Potency, µM (titrated, usually from 46.1 µM), inactives show at the top dose activity, positive = more growth; 270,000 tested, 0.4% active; AID 2326; also: potency is read from the fitted curve at half-maximal effect; actives are rising curves; nearly all actives have a fitted effect of over 50% in size
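Read-out: OD600 growth recovery of NS1-expressing budding yeast. Cells grown overnight at 30C in -URA glucose medium, washed, resuspended and diluted 1:100 in 2% galactose assay medium, pH 6.0. Same strain lacking NS1 served as positive control.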
Shiga inhibitor = blocks Shiga toxin action in Vero cells. AID 2315. 290,000 tested, 9.2% active. Vero cells, Shiga toxin protein synthesis inhibition reporter. inhibition, % at 38.7 µM; in the data active = inhibition mostly above about 28%, no sharp cut-off; inactive = mostly below about 43%; also: 0% is about no effect
Cycloheximide cs = affects cycloheximide protein synthesis inhibition readout, counter-screen; cell reporter, cycloheximide protein synthesis inhibition counterscreen; max response, %; 300,000 tested, 12% active; in the data active = max response mostly above about 13%, no sharp cut-off; inactive = mostly below about 14%; also: read at 38.3 µM for the half of the compounds with a filed dose; 0% is about no effect
Active calls of the source: *. Unless noted, calls follow the shape of the full dose curve.

Screening Cc1csc(NC(=O)CSc2nnc(-c3cc(C)on3)o2)n1 returned SARS PLpro yeast 7%, NS1 function inh inconclusive, Shiga inhibitor 40 and Cycloheximide cs 15*.
Screening O=C(N/N=C/c1ccc(O)cc1)c1cncc(Br)c1 returned SARS PLpro yeast 1%, NS1 function inh 2%, Shiga inhibitor 21 and Cycloheximide cs 11.
For O=C(c1ccccc1)c1ccc2ccccc2n1 the results were SARS PLpro yeast 6%, NS1 function inh -7%, Shiga inhibitor 74 and Cycloheximide cs 39*.
`CCC(CO)NS(=O)(=O)c1cc(-c2nn(C)c(=O)c3ccccc23)ccc1C` (stereo not drawn) gave SARS PLpro yeast 0%, NS1 function inh -3%, Shiga inhibitor -22 and Cycloheximide cs -2.
CCO[C@@H]1OC(C(=O)N2CCCCCCC2)=C[C@H](c2csc3ccccc23)[C@H]1CCCO was read as SARS PLpro yeast 0%, NS1 function inh 3%, Shiga inhibitor -21 and Cycloheximide cs -2.
For O=C(C1=C(O)C(=O)N(CCN2CCOCC2)C1c1ccc(F)cc1)c1cccs1 (stereo not drawn) the results were SARS PLpro yeast 1%, NS1 function inh -1%, Shiga inhibitor -1 and Cycloheximide cs -1.
For CN(C(=O)c1ccncc1)c1nnc(-c2cnccn2)s1 the results were SARS PLpro yeast 0%, NS1 function inh 7%, Shiga inhibitor -12 and Cycloheximide cs -2.
`Cn1cc(CC(=O)NCc2ccc(F)cc2)c2ccccc21` gave SARS PLpro yeast -1%, NS1 function inh -2%, Shiga inhibitor 6 and Cycloheximide cs 12*.
For O=C(c1ccc(COc2ccc(Cl)cc2Cl)o1)N1CCCC1 the results were SARS PLpro yeast -12%, NS1 function inh -75%, Shiga inhibitor 31 and Cycloheximide cs 33*.
CC(=O)N1CCc2cc(N=NC3=C(O)CCCC3=O)ccc21 was read as SARS PLpro yeast -3%, Shiga inhibitor 92* and Cycloheximide cs 31*.
O=C(COC(=O)c1ccc[n+]([O-])c1)Nc1ccc([N+](=O)[O-])cc1Cl was read as SARS PLpro yeast 1%.
`NNC(=O)c1ccc[n+](CCc2ccccc2)c1` gave NS1 function inh 1%.
`C/C(=N\NC(=O)C1CC1)c1cccc(NC(=O)c2cccc(Cl)c2)c1` gave SARS PLpro yeast 0%, NS1 function inh 4%, Shiga inhibitor 3 and Cycloheximide cs -3.
For O=C(c1oc2ccccc2c1CSCc1ccccc1)N1CCN(c2ncccn2)CC1 the results were SARS PLpro yeast -6%, NS1 function inh 11%, Shiga inhibitor 4 and Cycloheximide cs -2.
For Nc1nonc1-n1nnc(C(=O)N/N=C/c2ccccn2)c1CNc1ccccc1 the results were SARS PLpro yeast -4%, NS1 function inh -6%, Shiga inhibitor -4 and Cycloheximide cs 15.
Cc1ccc(C(=O)Cn2c(=N)n(N)c3ccccc32)cc1 was read as SARS PLpro yeast 3%, NS1 function inh 24%, Shiga inhibitor 81* and Cycloheximide cs 46*.
Screening CCC(=O)N(CCC1(c2ccccc2OC)CCOC(C(C)C)C1)Cc1ccco1 (stereo not drawn) returned SARS PLpro yeast 0%, NS1 function inh -2%, Shiga inhibitor 30 and Cycloheximide cs 26*.
`O=C(Nc1ccc(NC(=O)C2CCCCC2)cn1)c1ccco1` gave SARS PLpro yeast -4%, NS1 function inh -16%, Shiga inhibitor 10 and Cycloheximide cs 39*.
`O=C(NCC1CCCO1)c1ccccc1-c1nc(-c2ccccc2)no1` (stereo not drawn) gave SARS PLpro yeast -2%, NS1 function inh -6%, Shiga inhibitor 112* and Cycloheximide cs 35*.
Nc1cc(=O)[nH]c(SCC(=O)N2CCC(Cc3ccccc3)CC2)n1 was read as SARS PLpro yeast 0%.
Screening Cc1cc(C(=O)Nc2nc3c(s2)CCCC3)cs1 returned SARS PLpro yeast 3%, NS1 function inh 1%, Shiga inhibitor 107* and Cycloheximide cs 40*.
Cc1cccc(NC(=S)N(C)C)c1C was read as SARS PLpro yeast 1%, NS1 function inh -1%, Shiga inhibitor 30* and Cycloheximide cs -2.
`O=C(CSc1nc2ccccc2o1)Nc1ccccc1N1CCOCC1` gave SARS PLpro yeast 0%, NS1 function inh -6%, Shiga inhibitor 24 and Cycloheximide cs 0.
Screening Cc1cccc(N2CCN(C(=O)C3CCCN(S(=O)(=O)c4c(C)noc4C)C3)CC2)c1C (stereo not drawn) returned NS1 function inh -29%.
Screening Cc1cc(C(=O)C(C)Cl)c(C)n1Cc1ccco1 (stereo not drawn) returned SARS PLpro yeast -1%, Shiga inhibitor -7 and Cycloheximide cs 8.
Screening O=[N+]([O-])c1ccc(N/N=C\c2cccn2-c2ccccc2)nc1 returned SARS PLpro yeast -15%, NS1 function inh 2%, Shiga inhibitor 13 and Cycloheximide cs 17*.
For COc1ccc(NCc2nc3ccccc3n2C)cc1 the results were SARS PLpro yeast -3%, NS1 function inh -9%, Shiga inhibitor 66* and Cycloheximide cs 35*.
O=c1[nH]c(-c2ccccc2)nn1-c1ccc(Br)cc1Br was read as SARS PLpro yeast 8%, NS1 function inh 8%, Shiga inhibitor 5 and Cycloheximide cs 0.
COc1ccccc1N1C(=O)S/C(=C\c2cc(C)n(C)c2C)C1=O was read as SARS PLpro yeast 0%, NS1 function inh 4%, Shiga inhibitor 56* and Cycloheximide cs 29*.
`CN(CC(=O)N1CCN(c2ncccn2)CC1)S(=O)(=O)c1ccc(Cl)cc1` gave SARS PLpro yeast 1%, Shiga inhibitor 11 and Cycloheximide cs 21*.
CCCCN1C(=S)NC[C@@H]1Cc1ccc(O)cc1 was read as SARS PLpro yeast 13%, NS1 function inh 5%, Shiga inhibitor -6 and Cycloheximide cs 7.2*.
Clc1c(-c2nnc3n2CCCCC3)sc2ccccc12 was read as SARS PLpro yeast 1%, NS1 function inh -25%, Shiga inhibitor -8 and Cycloheximide cs 3.
Screening CS(=O)(=O)N1N=C(c2cccs2)CC1c1ccccc1F (stereo not drawn) returned SARS PLpro yeast 3%, NS1 function inh 4%, Shiga inhibitor 12 and Cycloheximide cs -2.
For O=C(Nc1sc2c(c1C(=O)O)CCCC2)c1cccs1 the results were SARS PLpro yeast -53%, NS1 function inh -180%, Shiga inhibitor 127* and Cycloheximide cs 27*.
Cc1ccc(C(=O)N[C@H](C(=O)NC2CCCCC2)C(C)C)cc1 was read as SARS PLpro yeast 2%.
For C=CCc1cccc(/C=N/NC(=O)CN2CCN(Cc3ccccc3)CC2)c1O the results were Shiga inhibitor -6 and Cycloheximide cs -6.
